NS1 function inh: qHTS Assay for Inhibitors of Influenza NS1 Protein Function | Potency, µM (doses to about 46.1 µM), inactives show at the highest dose activity, positive = more growth | 0.4% of 270,000 active | AID 2326, 2010; calls by dose curve; note: potency is the fitted concentration of half-maximal effect; actives are rising curves; nearly all actives have a fitted effect of over 50% in size
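S. cerevisiae expressing influenza A NS1, grown in glucose, washed, then diluted 1:100 into pH 6.0 -URA galactose medium with 23 nl compound. Growth recovery read as OD600; NS1-free strain serves as control.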
Shiga inhibitor: A qHTS for Small Molecule Inhibitors of Shiga Toxin; Vero cells, Shiga toxin protein synthesis inhibition reporter; 9.2% of 290,000 active; inhibition, % at 38.7 µM; in the data active = inhibition mostly above about 28%, no sharp cut-off; inactive = mostly below about 43%; note: 0% is about no effect
Cycloheximide cs: Cycloheximide Counterscreen for Small Molecule Inhibitors of Shiga Toxin; 12% of 300,000 active; max response, %; AID 2314, 2010; cell reporter, cycloheximide protein synthesis inhibition counterscreen; in the data active = max response mostly above about 13%, no sharp cut-off; inactive = mostly below about 14%; note: read at 38.3 µM for the half of the compounds with a filed dose; 0% is about no effect
Sm TGR inh: qHTS Assay for the Inhibitors of Schistosoma Mansoni Peroxiredoxins | 3% of 360,000 active | purified TGR, DTNB reduction, TNB absorbance 405 nm | Potency, µM (series often up to 114 µM), without a hit: top-dose activity change, negative = inhibition, usual class: inhibitors | Schistosoma mansoni thioredoxin glutathione reductase (TGR), Q962Y6; note: potency is the fitted concentration of half-maximal effect; % is set by controls: 0 for no effect and ±100 for the full control effect; nearly all actives have a fitted effect of over 60% in size
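First, TGR (20 nM dispensed) and NADPH were mixed with compound. Second, a 15 min room-temperature incubation followed. Third, further NADPH and then DTNB were added to start the reaction. Finally, TNB absorbance was monitored kinetically.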
Pf growth 96h: Primary qHTS for delayed death inhibitors of the malarial parasite plastid, 96 hour incubation | P. falciparum luciferase reporter growth, 96 h | Potency, µM (series often up to 28.7 µM), without a hit: at the highest dose activity change, negative = inhibition, most hits filed as inhibitors | 6.9% of 320,000 active | AID 504834, 2011; note: potency is the fitted concentration of half-maximal effect; % is set by controls: 0 for no effect and ±100 for the full control effect
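Two parasite generations (96 h, 37 C, 5% CO2) of compound exposure in infected erythrocytes (0.05% parasitemia, 2% hematocrit). Luciferase-reporter P. falciparum; decreased luminescence indicates inhibited growth, aimed at apicoplast-acting delayed death.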
Pf growth 48h: Primary qHTS for delayed death inhibitors of the malarial parasite plastid, 48 hour incubation; P. falciparum luciferase growth in erythrocytes, 48 h; Potency, µM (titrated, usually from 28.7 µM), inactives show at the top dose activity change, negative = inhibition, actives largely listed as inhibitors; 5.9% of 310,000 active; note: potency is the fitted concentration of half-maximal effect; % is set by controls: 0 for no effect and ±100 for the full control effect
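Erythrocytes infected with P. falciparum carrying an integrated firefly luciferase reporter (2% hematocrit, 0.1% parasitemia final) were exposed to compounds in RPMI 1640 with 0.5% Albumax at 37 C, 5% CO2. Growth inhibition was scored as reduced luminescence.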
An asterisk follows results filed as active; i = inactive; ? = inconclusive; nt = no result shown; [ ] = dose if it differs, or a comment. In the library only some 21% were active in any assay of this set; here they are far more common. Unless noted, calls come from the whole dose curve; as a rule, active = well fitted curve in the direction sought with a large enough effect; inconclusive = small, poorly fitted or top-dose-only effect, or another doubt; inactive = no such curve, though single readings can be large; an effect the other way counts as inactive or inconclusive.

SMILES | NS1 function inh | Shiga inhibitor | Cycloheximide cs | Sm TGR inh | Pf growth 96h | Pf growth 48h
Cc1ccc(C2c3[nH]c4ccccc4c3C[C@H]3C(=O)N(c4ccccc4C(=O)NCCN4CCOCC4)C(=O)N23)cc1 (some centres not stated) | -20.2% | 0.5 | -2.2 | 1.5% | ? | 14.7µM*
O=c1nc2n(c3cc(Cl)c(S(=O)(=O)N4CCOCC4)cc13)CCCCC2 | -9.3% | 12.3 | -4.5 | 2.2% | 9.28µM* | -17.1%
O=C(CSc1nnc(-c2ccco2)n1Cc1ccccc1)OC1CCCCC1 | -60.5% | 83.9* | 23.5* | -24.9% | nt | 160.5%
CCN(Cc1ccncc1)Cc1nc(-c2ccc(C(=O)OC)cc2)no1 | 3.1% | -5.8 | -1.3 | -1.6% | -52.9% | 6.4%
COc1ccc(N(C(=O)CNC(=O)c2cccs2)C(C(=O)NCC2CCCO2)c2ccccc2)c(OC)c1 (configuration not stated) | -10.6% | 16.2 | -2.4 | 7.2% | -19.2% | ?
N#Cc1ccccc1NC(=O)Cn1cnc2onc(-c3cccc(F)c3)c2c1=O | nt | nt | nt | -0.5% | nt | nt
CCc1cc2c(=O)n(Cc3ccco3)c(SCc3c(C)noc3C)nc2s1 | -18.6% | 42.2* | 12.3* | 11.2µM* | ? | ?
COc1ccc(-c2ccc(=O)n(Cc3cccc([N+](=O)[O-])c3)n2)cc1 | nt | -5.3 | 10.4 | -1.1% | -27.2% | -25.1%
COc1ccc(NC(=O)Nc2ccccc2F)c(C)c1 | 4.3% | 52.3 | 18.8* | 12.2% | 7.4% | 53.3%
CC(C)CC(=O)N(c1nnc(-c2cccnc2)s1)C1CCCC1 | -16.8% | 15.0 | 10.9* | 0.7% | ? | ?
Cc1cccc(N2CCN(C(=O)CN3C(=O)C4CC=CCC4C3=O)CC2)c1C (configuration not stated) | nt | 75.5* | 28.4 | -9.9% | 134.9% | 36.0%
CCC1CCCCN1C(=O)CSc1nc2c([nH]c3ccccc32)c(=O)n1C (configuration not stated) | -15.6% | -5.9 | -1.1 | 4.7% | -0.7% | 9.28µM*
O=c1c2cc3c(cc2n(Cc2cccc(F)c2)c(=O)n1Cc1nc(-c2ccccc2)no1)OCO3 | nt | nt | nt | -1.8% | nt | nt
CC(=O)Nc1c(N)c2ccccc2oc1=O | 3.3% | -13.0 | -0.6 | 3.7% | 29.8% | 2.2%
Cc1sc2nc(CSc3ccccc3)nc(NCCN(C)C)c2c1C | -1.8% | -3.9 | -2.0 | -0.8% | 5.86µM* | ?
Cc1sc2nc(CSc3ccccc3)nc(N3CCOCC3)c2c1C | -7.8% | -3.9 | -3.1 | 3.6% | ? | ?
CCOc1ccc(CCNC(=O)c2ccc3c(c2)c(C)c(C)n3C)cc1 | nt | nt | nt | -8.7% | nt | nt
CC1=CC(c2ccccc2)=Nc2ccc(C)cc2N1 | -3.2% | 43.3* | 57.3* | -10.4% | 427.2% | 258.6%
COc1ccc(-c2cn(-c3ccc(SC(F)F)cc3)c3[n+]2CCC3)cc1OC | 10.7% | -12.2 | -7.5 | -5.7% | ? | ?
CCOc1ccccc1NC(=O)c1cc(C(=O)Nc2ccccc2OCC)cc(N2C(=O)CCC2=O)c1 | -4.2% | -14.8 | -3.9 | nt | ? | -18.3%
CCC(Sc1nc2ccncc2[nH]1)C(=O)Nc1ccc(F)cc1 (configuration not stated) | nt | nt | nt | -9.6% | nt | nt

Compound activity as filed in PubChem.
